These results are taken from PubChem BioAssay (Tox21).

Results filed as inconclusive are left out. Where a call stands in place of a potency, no number is given. A number with no mark means an inactive call. Calls of active or inactive are those of the source. The call rests on the fitted dose curve; in most records, active means well fitted curve in the direction sought with a large enough effect in the repeat runs; inconclusive means weak or mixed curves; inactive means no such curve, though single readings can be large; an effect the other way counts as inactive or inconclusive.
Further: nearly all actives have a fitted effect of over 50% in size.

Sequence of Cytochrome P450 3A4 (Homo sapiens) (P08684 whole entry, looked up): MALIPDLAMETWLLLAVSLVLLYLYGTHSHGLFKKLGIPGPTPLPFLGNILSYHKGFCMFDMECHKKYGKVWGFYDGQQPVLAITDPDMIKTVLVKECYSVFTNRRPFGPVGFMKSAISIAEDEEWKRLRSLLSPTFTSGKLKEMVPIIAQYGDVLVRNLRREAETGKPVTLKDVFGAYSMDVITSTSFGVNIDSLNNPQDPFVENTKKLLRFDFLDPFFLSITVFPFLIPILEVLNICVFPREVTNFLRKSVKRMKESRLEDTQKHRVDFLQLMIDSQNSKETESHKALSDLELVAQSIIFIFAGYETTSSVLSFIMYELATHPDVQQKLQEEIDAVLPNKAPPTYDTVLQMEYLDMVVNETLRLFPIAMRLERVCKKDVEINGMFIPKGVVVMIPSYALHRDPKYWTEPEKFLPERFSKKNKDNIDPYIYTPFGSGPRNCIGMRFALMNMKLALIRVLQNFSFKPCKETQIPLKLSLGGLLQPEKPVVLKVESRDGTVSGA
Sequence of Voltage-gated inwardly rectifying potassium channel KCNH2 (Homo sapiens) (Q12809 whole entry, looked up): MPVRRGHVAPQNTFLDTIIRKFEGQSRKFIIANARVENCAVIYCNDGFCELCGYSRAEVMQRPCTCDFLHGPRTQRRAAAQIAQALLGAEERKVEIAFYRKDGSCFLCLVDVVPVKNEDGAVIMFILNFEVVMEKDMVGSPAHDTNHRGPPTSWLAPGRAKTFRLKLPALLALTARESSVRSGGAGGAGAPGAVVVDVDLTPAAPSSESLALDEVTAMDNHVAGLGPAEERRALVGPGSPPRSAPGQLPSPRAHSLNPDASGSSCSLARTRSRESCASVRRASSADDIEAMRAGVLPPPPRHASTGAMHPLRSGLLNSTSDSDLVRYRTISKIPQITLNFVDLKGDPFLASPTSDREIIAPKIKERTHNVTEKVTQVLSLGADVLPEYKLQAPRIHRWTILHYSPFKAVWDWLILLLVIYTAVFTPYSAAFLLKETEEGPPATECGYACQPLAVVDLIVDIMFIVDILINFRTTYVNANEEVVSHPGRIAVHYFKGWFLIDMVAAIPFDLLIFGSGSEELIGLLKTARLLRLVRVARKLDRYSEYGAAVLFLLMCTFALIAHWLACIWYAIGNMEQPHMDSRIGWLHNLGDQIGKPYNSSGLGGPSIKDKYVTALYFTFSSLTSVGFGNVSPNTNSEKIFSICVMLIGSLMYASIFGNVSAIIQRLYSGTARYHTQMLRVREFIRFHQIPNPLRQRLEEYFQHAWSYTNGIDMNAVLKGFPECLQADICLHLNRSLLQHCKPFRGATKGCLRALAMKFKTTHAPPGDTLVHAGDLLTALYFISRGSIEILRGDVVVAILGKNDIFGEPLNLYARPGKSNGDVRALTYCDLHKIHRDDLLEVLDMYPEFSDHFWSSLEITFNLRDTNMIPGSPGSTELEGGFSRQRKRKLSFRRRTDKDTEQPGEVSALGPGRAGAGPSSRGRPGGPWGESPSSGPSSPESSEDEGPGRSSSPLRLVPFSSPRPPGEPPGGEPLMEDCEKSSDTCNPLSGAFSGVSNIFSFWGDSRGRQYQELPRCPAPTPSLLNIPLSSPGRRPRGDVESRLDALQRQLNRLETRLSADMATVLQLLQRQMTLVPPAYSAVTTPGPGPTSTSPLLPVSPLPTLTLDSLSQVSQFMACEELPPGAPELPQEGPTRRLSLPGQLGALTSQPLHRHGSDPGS

The first experiment addresses Voltage-gated inwardly rectifying potassium channel KCNH2 (Homo sapiens) (UniProt Q12809). As to the kind of experiment: Human Ether-a-go-go-Related Gene (hERG) channel small molecule antagonists: fluorescence cell-based qHTS assay (AID 1671200).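 Further: hERG-expressing U2OS cells given a thallium stimulus after FluxOR II dye loading.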 As to conditions: hERG-U2OS cells, FluxOR thallium flux fluorescence; series mostly up to 76.8 µM. In short, it runs like this:
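U2OS cells expressing the channel were plated at 1000 cells/well, incubated overnight at 37 C, then loaded with FluxOR II thallium-sensitive dye for 1 h at room temperature in the dark, with a further 10 min at room temperature before stimulation.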
As for `C=CCc1cc(S(=O)(=O)c2ccc(O)c(CC=C)c2)ccc1O`, the Potency result is “inactive”.
Turning to `Cc1cccc2c1ccc1ccccc12`, the Potency entry is “inactive”.
For `O=C1OC(O)C(C(Cl)Cl)=C1Cl` (stereo not drawn), the Potency result is “inactive”.
Same read-out and setting: the result for `CCOc1nc(F)cc2nc(S(=O)(=O)Nc3c(Cl)cccc3C(=O)OC)nn12` reads “inactive”.
On to `C=CC(=O)OCCOC1C2CCC1C1CC=CC12` (stereo not drawn), for which the activity change, negative = inhibition is 2.03% [at 15.8 µM].
As for `Nc1cc([N+](=O)[O-])cc(Cl)c1O`, the Potency entry was “inactive”.
In the case of `Nc1ccc(F)c([N+](=O)[O-])c1`, the Potency result was “inactive”.
For the molecule `C=C(C)CCO`, the Potency entry was “inactive”.
The same measure, in the same setting: as for `C=Cc1ccncc1`, the entry is “inactive”.
Turning to `Cc1c[nH]c(=O)[nH]c1=O`, the Potency entry was “inactive”.
`C/C(=N\[Si](C)(C)C)O[Si](C)(C)C`: the Potency entry is “inactive”.
Turning to `CC(C=O)c1ccccc1` (stereo not drawn), the Potency result was “inactive”.
For `CC(C)(C)c1cc(CCC(=O)OCCSCCOC(=O)CCc2cc(C(C)(C)C)c(O)c(C(C)(C)C)c2)cc(C(C)(C)C)c1O`, the Potency entry was “inactive”.
For `COC(=O)c1ccc([N+](=O)[O-])cc1`, the Potency result is “inactive”.
Same read-out and setting: the result for `Nc1ccc(Cl)c([N+](=O)[O-])c1` reads “inactive”.
In the case of `CCCCCCCCCCCCN1CCCC1=O`, the Potency entry is “inactive”.
For `CCN(CC)c1ccc(C=O)cc1`, the Potency entry is “inactive”.
Turning to `Nc1ccc2c(S(=O)(=O)O)cccc2c1S(=O)(=O)O`, the Potency result was “inactive”.
For the molecule `C=CC(C)(C)O`, the Potency entry was “inactive”.
On the same count and under the same terms, the result for `Cc1ccc(C=O)cc1` reads “inactive”; that for `CC1(C)[C@H](C(=O)OCc2cccc(Oc3ccccc3)c2)[C@@H]1C=C(Cl)Cl`, “inactive”.
Take `c1ccc2c(c1)-c1ccc3ccc4cccc5cc-2c1c3c45`: the Potency result is “inactive”.
For `CO[Si](OC)(c1ccccc1)c1ccccc1`, the Potency entry was “inactive”.
On the same count and under the same terms, as for `CC(c1cc(C(C)(C)C)cc(C(C)(C)C)c1O)c1cc(C(C)(C)C)cc(C(C)(C)C)c1O`, the entry is “inactive”.
On the same count and under the same terms, the result for `Cc1cccc(C)c1C` reads “inactive”.
Same read-out and setting: the result for `[Cl][Dy]([Cl])[Cl]` reads “inactive”; that for `CCOC(=O)[C@H](O)[C@@H](O)C(=O)OCC`, “inactive”.
As to `Cc1ccc(C2OC[C@@H]3OC(c4ccc(C)cc4)O[C@H]([C@H](O)CO)[C@@H]3O2)cc1` (stereo partly drawn), the Potency entry is “inactive”.
With `CCn1c2ccccc2c2ccccc21`, the Potency result was “inactive”.
Take `Nc1cc([N+](=O)[O-])ccc1Cl`: the Potency entry is “inactive”.
Consider `CCOC=C(C(=O)OCC)C(=O)OCC`, for which the Potency result is “inactive”.
With `c1ccc2cc3c4ccccc4c4ccccc4c3cc2c1`, the Potency result was “inactive”.
Still for that read-out and setting: as for `Brc1cc(Br)cc(Br)c1`, the entry is “inactive”.

The next experiment has as its target Cytochrome P450 3A4 (Homo sapiens) (UniProt P08684). The experiment in a line: Cytochrome P450 Family 3 Subfamily A Member 4 (CYP3A4) small molecule antagonists: luciferase reporter qHTS assay (AID 1671201). Further: potency means the concentration at half of the fitted maximal effect. As to conditions: P450-Glo CYP3A4 enzyme, luciferin luminescence, 1 h; series mostly up to 115 µM. The essentials: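 P450-Glo CYP3A4 system with proluciferin substrate; compounds preincubated 10 min RT with enzyme-substrate mix, then NADPH regeneration added for 1 h RT. Detection reagent 20 min, luminescence read as relative luminescence units.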
On the technique in general: Reporter assays use an easily measured gene product as a stand-in for the process of interest.
Consider `C=CCc1cc(S(=O)(=O)c2ccc(O)c(CC=C)c2)ccc1O`, for which the Potency is 28.3 µM (active).
`Cc1cccc2c1ccc1ccccc12`: the Potency result was “inactive”.
Still for that read-out and setting: as for `O=C1OC(O)C(C(Cl)Cl)=C1Cl` (stereo not drawn), the entry is “inactive”; as for `CCOc1nc(F)cc2nc(S(=O)(=O)Nc3c(Cl)cccc3C(=O)OC)nn12`, 35.6 µM (active).
On to `C=CC(=O)OCCOC1C2CCC1C1CC=CC12` (stereo not drawn), for which the activity change, negative = inhibition was -3.35% [at 23.6 µM].
For `Nc1ccc(F)c([N+](=O)[O-])c1`, the Potency entry is “inactive”.
On to `C=C(C)CCO`, for which the Potency entry was “inactive”.
As to `Cc1ccc(N=Nc2c(O)ccc3ccccc23)c(C)c1`, the Potency entry is “inactive”.
Regarding `CCCCC/C=C\C=C\C(=O)OCC`, the Potency was 16.6 µM (active).
Turning to `C=Cc1ccncc1`, the Potency result is “inactive”.
For `Cc1c[nH]c(=O)[nH]c1=O`, the Potency result was “inactive”.
As for `C/C(=N\[Si](C)(C)C)O[Si](C)(C)C`, the Potency entry was “inactive”.
`CC(C=O)c1ccccc1` (stereo not drawn): the Potency result is “inactive”.
Still for that read-out and setting: as for `O=C1CCC/C=C\CCCCCCCCCC1`, the figure is 31.7 µM (active).
Same read-out and setting: as for `CC(C)(C)c1cc(CCC(=O)OCCSCCOC(=O)CCc2cc(C(C)(C)C)c(O)c(C(C)(C)C)c2)cc(C(C)(C)C)c1O`, the figure is 4.9 µM (active); as for `COC(=O)c1ccc([N+](=O)[O-])cc1`, “inactive”; as for `Nc1ccc(Cl)c([N+](=O)[O-])c1`, “inactive”.
Still for that read-out and setting: as for `CCCCCCCCCCCCN1CCCC1=O`, the entry is “inactive”; as for `CCCCCCCCOC(=O)c1cc(O)c(O)c(O)c1`, 35.6 µM (active); as for `CCN(CC)c1ccc(C=O)cc1`, “inactive”.
Take `Nc1ccc2c(S(=O)(=O)O)cccc2c1S(=O)(=O)O`: the Potency entry was “inactive”.
Consider `C=CC(C)(C)O`, for which the Potency result is “inactive”.
For the molecule `Cc1ccc(C=O)cc1`, the Potency result is “inactive”.
Turning to `CC1(C)[C@H](C(=O)OCc2cccc(Oc3ccccc3)c2)[C@@H]1C=C(Cl)Cl`, the Potency result is “inactive”.
Consider `c1ccc2c(c1)-c1ccc3ccc4cccc5cc-2c1c3c45`, for which the Potency entry was “inactive”.
Turning to `Cc1cccc(C)c1C`, the Potency entry is “inactive”.
As to `CCOC(=O)[C@H](O)[C@@H](O)C(=O)OCC`, the Potency result was “inactive”.
As for `CCn1c2ccccc2c2ccccc21`, the Potency entry was “inactive”.
As to `CCOC=C(C(=O)OCC)C(=O)OCC`, the Potency entry is “inactive”.
Same read-out and setting: the result for `Brc1cc(Br)cc(Br)c1` reads “inactive”.
